Sampled rows, rich in hits. Any-hit rate of the full collection: about 4.2%.
RecA intein inh = Mtb RecA intein splicing inhibitors, primary screen, biochemical, fluorescence, HTS. Protein RecA (Mycobacterium tuberculosis (strain ATCC 25618 / H37Rv)), P9WHJ3. cell-free RecA intein splicing. inhibition, % (concentration not given with the values). 0.75% of 290,000 active. AID 2221, 2009; in the data active = inhibition above about 30%
Target sequence (P9WHJ3 whole entry, looked up): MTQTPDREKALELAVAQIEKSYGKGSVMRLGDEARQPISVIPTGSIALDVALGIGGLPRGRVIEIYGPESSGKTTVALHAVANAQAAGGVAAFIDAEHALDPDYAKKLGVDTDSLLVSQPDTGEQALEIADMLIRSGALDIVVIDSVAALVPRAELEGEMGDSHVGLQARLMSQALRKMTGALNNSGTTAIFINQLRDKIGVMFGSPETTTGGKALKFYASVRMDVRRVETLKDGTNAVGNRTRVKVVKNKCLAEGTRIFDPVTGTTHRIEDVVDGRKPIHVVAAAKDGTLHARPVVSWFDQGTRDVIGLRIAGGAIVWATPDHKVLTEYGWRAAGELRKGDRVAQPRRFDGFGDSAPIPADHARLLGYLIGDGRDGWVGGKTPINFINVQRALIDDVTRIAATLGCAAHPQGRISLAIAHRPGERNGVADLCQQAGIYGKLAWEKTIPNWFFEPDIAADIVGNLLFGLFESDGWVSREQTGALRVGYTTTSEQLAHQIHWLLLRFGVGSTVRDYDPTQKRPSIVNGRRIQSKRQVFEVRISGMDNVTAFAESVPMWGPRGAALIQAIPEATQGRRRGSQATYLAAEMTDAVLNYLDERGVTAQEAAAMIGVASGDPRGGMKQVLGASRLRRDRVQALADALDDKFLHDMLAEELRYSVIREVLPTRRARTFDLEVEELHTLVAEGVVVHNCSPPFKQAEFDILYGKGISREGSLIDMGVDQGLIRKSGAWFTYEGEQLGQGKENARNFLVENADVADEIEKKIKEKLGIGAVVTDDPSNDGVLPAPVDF
Mtb FBA inh = Mtb FBA enzyme inhibitors, primary screen, biochemical, fluorescence, strain H37Rv; Fructose-bisphosphate aldolase (Mycobacterium tuberculosis (strain ATCC 25618 / H37Rv)), …; purified M. tuberculosis FBA, fluorescence read-out; inhibition, % at 1 µM; 2.3% of 360,000 active; in the data active = inhibition above about 27%
GDH-TPI inh = GDH-TPI coupling enzyme inhibitors, primary screen, artefact control for M. tuberculosis FBA inhibitor project, biochemical, absorbance, full deck | GDH-TPI coupled enzyme counterscreen, NADH absorbance | 1.2% of 360,000 active | inhibition, % at 4.8 µM; in the data active = inhibition above about 30%
BJeLR viability = MLPCN primary cell-based screen for lethality selective to Ras in HRASV12 cells; AID 1554, 2009; inhibition, % (test concentration not listed); 0.17% of 300,000 active; BJeLR (HRASV12) viability, CellTiter-Glo ATP luminescence, 48 h; in the data active = inhibition above about 50%
PrPC TRFRET = inhibitors of human cell surface prion protein PrPC, primary screen, cell-based, TR-FRET; Major prion protein (Homo sapiens), P04156; TR-FRET read-out; inhibition, % at 13.8 µM; 0.43% of 370,000 active; in the data active = inhibition above about 24%
Of the large screens only hits and unclear results are named; the others gave an inactive call.

O=C(NCc1ccccc1)OCCCN1C(=O)CCC12CCCCC2	none (no result: RecA intein inh, Mtb FBA inh, GDH-TPI inh, BJeLR viability)
CCn1c(SCC(=O)Nc2ccc(C(N)=O)cc2)nc2sc(C)c(C)c2c1=O	none (no result: RecA intein inh, Mtb FBA inh, GDH-TPI inh, BJeLR viability)
COc1ccc(N/N=C(/N=Nc2nc(C)cc(=O)[nH]2)c2ccccc2)cc1	BJeLR viability 67
COc1ccc2c(c1)-c1nc(/N=C/c3ccc(O)cc3)sc1CC2	none (no result: RecA intein inh, BJeLR viability)
COC(=O)[C@]12C[C@H](CC(=O)N3CCN(C(=O)C4CC4)CC3)C(=O)N(CCc3ccc(OC)c(OC)c3)C1=C[C@H](C(C)C)O[C@@H]2C1CC1	none (no result: RecA intein inh, Mtb FBA inh, GDH-TPI inh, BJeLR viability)
CCOC(=O)c1c(NC(=O)CSc2nc3ccccc3s2)sc(C(C)=O)c1C	GDH-TPI inh 33
C=CCn1cc(C(=O)c2cc(Br)ccc2O)cc(C#N)c1=O	GDH-TPI inh 31
O=C(Nc1ccccc1)Nc1nc2ncccn2c1-c1ccc(F)cc1	none (no result: RecA intein inh, Mtb FBA inh, GDH-TPI inh, BJeLR viability)
CC(=O)OCCCNc1cc(Sc2ccc(Cl)cc2)c2nonc2c1[N+](=O)[O-]	none
CCC[C@H]1[C@@H](OC(=O)NCc2ccc(Cl)cc2)CC[C@@]23CCCN2C(=O)CCC[C@@H]13	none (no result: RecA intein inh, Mtb FBA inh, GDH-TPI inh, BJeLR viability)
CCN(CC)CCCN(Cc1cc2cc(OC)c(OC)cc2[nH]c1=O)C(=O)Nc1ccccc1	none
c1ccc2nc(-c3ccc(N4CCOCC4)cc3)ccc2c1	GDH-TPI inh 33
O=C(CSc1nc2ccccc2n1Cc1ccccc1)NN=Cc1c[nH]c2ccccc12	none (no result: RecA intein inh, Mtb FBA inh, GDH-TPI inh, BJeLR viability)
COc1cc(Br)c(C2C(C#N)=C(N)Oc3n[nH]c(-c4cccnc4)c32)cc1OC (stereo not given)	RecA intein inh 56.5
Cc1ccc(OCC(C)CN2CCC(C(O)(c3ccccc3)c3ccccc3)CC2)cc1 (stereo not given)	none (no result: RecA intein inh, Mtb FBA inh, GDH-TPI inh, BJeLR viability)
O=C(OCC(=O)c1ccc[nH]1)c1ccccc1	none
N#Cc1ccc(C=NN2CCCCCC2)cc1	GDH-TPI inh 41.2 (no result: RecA intein inh, BJeLR viability)
COc1cccc(C(=O)Nc2ccc3c(C)cc(=O)oc3c2)c1	none
CCN(CC)c1ccc(-c2nn3c(-c4ccc(C(C)(C)C)cc4)nnc3s2)cc1	none (no result: RecA intein inh, Mtb FBA inh, GDH-TPI inh, BJeLR viability)
COC(=O)c1ccccc1NC(=O)/C=C/c1cc(OC)c(OC)c(OC)c1	GDH-TPI inh 36
c1ccc(-c2cc3ccccc3cn2)cc1	none (no result: RecA intein inh, BJeLR viability)
CCCNC(=O)/C(C#N)=C1\N=C(NC(=O)c2ccco2)c2ccccc21	GDH-TPI inh 35
O=C(Nc1nccs1)c1ccc(-c2ccc(Cl)cc2)o1	GDH-TPI inh 54
O=C(CN1CCN(Cc2ccccc2Cl)CC1)N/N=C/C=C/c1ccco1	GDH-TPI inh 61
O=C(N/C(=C\c1ccc(Br)cc1)c1nc2ccccc2[nH]1)c1ccco1	GDH-TPI inh 47
CCOc1ccc(-c2[nH]nc3c2C(c2ccc4c(c2)OCO4)C(C#N)=C(N)O3)cc1OC (stereo not given)	RecA intein inh 60
O=C(CNC(=O)c1cccc(OC(F)F)c1)OCc1cc(=O)n2cc(Br)ccc2n1	GDH-TPI inh 31
COc1cc(/C=N\NC(=O)c2sc(N)nc2C)cc(OC)c1OC	GDH-TPI inh 41.5
COc1ccc(-c2c(C#Cc3ccsc3)c3cc(-c4ccc5c(c4)OCCO5)ccc3n2C)cc1	GDH-TPI inh 42 (no result: RecA intein inh, BJeLR viability)
CCCn1c(/C=C/c2ccccc2)nc2ccccc21	Mtb FBA inh 52.5, GDH-TPI inh 38.1
O=C(N/C(=C/c1cccs1)c1nc2ccccc2[nH]1)c1ccccc1	GDH-TPI inh 33
C[C@H](NS(=O)(=O)c1ccc([N+](=O)[O-])cc1)C(=O)NCCNC(=O)[C@@H](C)NS(=O)(=O)c1ccc([N+](=O)[O-])cc1	none (no result: RecA intein inh, Mtb FBA inh, GDH-TPI inh, BJeLR viability)
COc1ccccc1C(=O)NC1CCCCN(Cc2cccc(Cl)c2)C1=O (stereo not given)	none (no result: RecA intein inh, Mtb FBA inh, GDH-TPI inh, BJeLR viability)
COc1ccccc1-c1ccc([C@@H]2C[C@H]3[C@H](CON3C)CN2CC2CCCCC2)cc1	none (no result: RecA intein inh, Mtb FBA inh, GDH-TPI inh, BJeLR viability)
c1ccc(C2[C@H]3CN(Cc4cccnc4)[C@H](c4ccccc4)C34CC2(c2cccnc2)C4)cc1 (stereo not given in full)	RecA intein inh 37
CCNC(=S)NNC(=O)CSc1nc2ccccc2c(=O)n1-c1ccc(Cl)cc1	none (no result: RecA intein inh, Mtb FBA inh, GDH-TPI inh, BJeLR viability)
C=CCn1c(-c2cccc(OC)c2OC)n[nH]c1=S	none
COc1ccc(C(=O)/C=C/NCc2ccc(F)cc2)cc1OC	GDH-TPI inh 33.8
